Screening results from PubChem.
This is a sample that favours compounds with a hit; in the whole collection about 6.5% have one here.
Marburg entry inh: qHTS for inhibitors of binding or entry into cells for Marburg Virus; Marburg virus pseudotyped entry inhibition, cell reporter; Potency, µM (series often up to 37.8 µM), for the others: at the highest dose activity change, negative = inhibition, most hits filed as inhibitors; 1.8% of 300,000 active; AID 540276, 2011; calls by dose curve; tested in HEK293 cells; note: potency is the fitted concentration of half-maximal effect
LASV entry inh: qHTS for Inhibitors of binding or entry into cells for Lassa Virus; 1.2% of 300,000 active; Potency, µM (highest dose often 37.9 µM), for the others: top-dose activity change, negative = inhibition, actives largely listed as inhibitors; Lassa virus pseudotype entry inhibition, cell reporter; calls by dose curve; tested in HEK293 cells; note: potency is the fitted concentration of half-maximal effect; nearly all actives have a fitted effect of over 50% in size
HCMV antiviral: qHTS Assay for inhibitors of the human cytomegalovirus (HCMV). HFF cells, HCMV-luciferase reporter, 72 h; hits give low values. activity change, negative = inhibition, % at 57.5 µM. 4.5% of 410,000 active; in the data active = activity change below about -60%; inconclusive = no clear call, values can overlap the other calls; inactive = above about -39%
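Inhibition of viral replication was scored as loss of reporter luminescence in HFFs infected with HCMV-luciferase (MOI 1 PFU/cell) for 72 h; compounds tested at 2 doses, normalized to buffer and Salinomycin controls.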
FMDV inh: High Throughput Screening for Foot and Mouth Disease Virus Antivirals; FMDV antiviral cell-based qHTS; Potency, µM (series often up to 57.9 µM), without a hit: at the top dose activity change, negative = inhibition, hits mostly inhibitors; 1.2% of 410,000 active; AID 1159524, 2015; calls by dose curve; tested in HEK293T cells; note: read-out not given here; potency is the fitted concentration of half-maximal effect; nearly all actives have a fitted effect of over 45% in size
VACV mCherry inh: qHTS for Stage-Specific Inhibitors of Vaccinia Orthopoxvirus: mCherry Reporter Primary qHTS. 0.63% of 310,000 active. Potency, µM (titrated, usually from 36.5 µM), for inactives: at the top dose activity change, negative = inhibition, actives largely listed as inhibitors. Vaccinia virus mCherry reporter infection, fluorescence; calls by dose curve; tested in A549 cells; note: potency is the fitted concentration of half-maximal effect; nearly all actives have a fitted effect of over 35% in size
Vaccinia Venus: qHTS for Stage-Specific Inhibitors of Vaccinia Orthopoxvirus: Venus Reporter Primary qHTS; Vaccinia virus Venus reporter expression, fluorescence; Potency, µM (highest dose often 36.5 µM), for the others: at the top dose activity change, negative = inhibition, hits mostly inhibitors; 0.46% of 330,000 active; calls by dose curve; tested in A549 cells; note: potency is the fitted concentration of half-maximal effect; nearly all actives have a fitted effect of over 30% in size
An asterisk follows results filed as active; i = inactive; ? = inconclusive; nt = no result shown; [ ] = remark or other dose. % is set by controls: 0 for no effect and ±100 for the full control effect.

SMILES	Marburg entry inh	LASV entry inh	HCMV antiviral	FMDV inh	VACV mCherry inh	Vaccinia Venus
Cc1ccc(C)c(NC(=S)N/N=C2/CCCCc3ccccc32)c1	?	?	-70.9*	0.0%	-0.9%	-23.8%
O=C(CCc1nc(-c2ccc(F)cc2)no1)Nc1cccc(C(=O)NC2CC2)c1	nt	nt	34.1	39.8µM*	nt	nt
O=[N+]([O-])c1ccc(Cl)c([N+](=O)[O-])c1	nt	nt	-73.9*	?	?	-15.0%
O=C(c1cc(-c2ccccc2)nc2ccccc12)N1CCCc2ccccc21	?	-11.0%	-62.7*	-6.6%	-9.1%	-11.5%
Cc1ccc2nc(-c3ccc(NS(C)(=O)=O)cc3)cc(-c3ccccc3)c2c1	-15.5%	-17.9%	-10.0	-26.5%	nt	nt
CCOc1ccc(-n2c(=O)c3c(C)c(C(=O)N(C)C)sc3n(CC(=O)Nc3c(C)cc(C)cc3C)c2=O)cc1	nt	15.6%[46.1 µM]	18.3	-13.8%	-15.0%	-14.7%
CC(C)CC(=O)/C(=C/c1ccc(N(C)C)cc1)n1cncn1	-1.3%[46.1 µM]	-4.3%[46.1 µM]	-60.3*	-1.0%	-1.3%	-15.8%
COc1cccc(CNC(=O)CSc2nnc(C)c3c(C)n(-c4ccccc4)nc23)c1OC	nt	-1.9%[46.1 µM]	-19.1	?	i	-7.3%
c1ccc(N=Nc2ccccc2)cc1	nt	nt	nt	13.4%	-13.5%	-12.2%
O=C(O)c1nn(CCOc2c(Cl)cccc2Cl)c(=O)c2ccccc12	?	?	-74.7*	-3.2%	11.2µM*	8.8%
CN1CCC(=C2c3ccccc3Sc3ccccc32)CC1	nt	nt	3.0	?	?	?
N#Cc1ccc(NC(=O)N[C@H]2CC[C@@]34CCCN3C(=O)CCC[C@H]4C2Cc2ccccc2)cc1 (stereo partly specified)	nt	nt	0.9	nt	nt	nt
O=C(NCc1ccccc1)N1CCOCC1	nt	nt	0.0	-4.9%	nt	nt
COCCN1C(=O)c2oc3cc(C)cc(C)c3c(=O)c2C1c1cccc(O)c1 (stereo unspecified)	-23.9%[46.1 µM]	6.5%[46.1 µM]	-4.5	-8.7%	-2.4%	-1.9%
CN(NS(=O)(=O)c1ccccc1)C(=O)c1ccccc1	-6.2%[46.1 µM]	0.0%[46.1 µM]	-99.9*	-15.1%	-19.1%	5.1%
CCNc1nc(C#N)nc(NCC)n1	nt	nt	nt	nt	19.1%	-7.8%
Cc1ccc(S(=O)(=O)c2c(Nc3ccc(C)c(C)c3)sc(C(=O)c3ccc4c(c3)OCO4)c2N)cc1	nt	?	-3.6	22.3%	i	-16.9%
Cc1cc(C)n2nc(CNC(=O)c3ccc(Cl)cc3)nc2n1	-1.7%[46.1 µM]	1.4%[46.1 µM]	8.9	-4.5%	-10.3%	-5.4%
Cc1coc2c(C)c3oc(=O)c(CCC(=O)NCCc4ccc(Cl)cc4)c(C)c3cc12	8.5%[46.1 µM]	0.4%[46.1 µM]	-17.5	-7.5%	-28.8%	-18.2%
CCN(Cc1ccccc1)C(=O)CN1C(=O)COc2ccc(S(=O)(=O)N3CCOCC3)cc21	nt	13.5%[46.1 µM]	68.8	-2.8%	-4.8%	-13.9%
Cc1cncc(N2CCN(c3ccccn3)CC2)n1	nt	nt	-23.4	6.0%	15.5%	4.6%
COc1ccc2c(CNCCc3ccco3)c(C(=O)O)n(Cc3ccc(F)cc3)c2c1	nt	-19.2%[46.1 µM]	-1.2	-2.7%	-7.3%	-5.9%
COc1ccc(S(=O)(=O)N2CCC[C@H]2C(=O)N2CCC[C@H]2C(=O)N[C@@H](C)c2ccccc2)cc1C	nt	nt	-101.3*	-7.6%	-2.2%	-0.1%
O=C(CCCC(=O)N(c1ccc2c(c1)OCCO2)C(C(=O)NC1CCCCC1)c1ccc(F)cc1)Nc1ccccn1 (stereo unspecified)	?	1.7%	-68.4*	nt	-17.6%	-22.8%
Cc1c(C(=O)NCC2Cc3cccc(-c4cncnc4)c3O2)c(-c2ccccc2)nn1-c1ccccc1 (stereo unspecified)	nt	nt	nt	-5.6%	-14.2%	10.3%
SMILES	Marburg entry inh	LASV entry inh	HCMV antiviral	FMDV inh	VACV mCherry inh	Vaccinia Venus
O=C(Nc1cc(Cl)ccc1O)c1snnc1-c1ccccc1	?	?	-99.8*	20µM*	nt	nt
COCc1ccc(CN2CCOc3c(cc(-c4ccc(SC)cc4)cc3OC)C2)o1	nt	nt	nt	-3.4%	-7.7%	1.2%
CSc1nc(N)nc(SCC(=O)Nc2ccc(Cl)cc2)c1C#N	?	?	-21.8	?	?	?
C/C(CCN1CCCc2nc(C)c(C)cc21)=N\OC[C@@H](O)[C@H]1O[C@@H]2OC(C)(C)O[C@@H]2[C@H]1O	-8.5%[14.2 µM]	nt	nt	nt	nt	nt
O=[N+]([O-])c1cccnc1N/N=C/c1ccccc1O	?	?	-97.1*	2.9%	?	13.1%
CCC(=NCc1ccco1)c1c(O)n(C2CCCCC2)c(=O)[nH]c1=O	-2.4%	3.66µM*	-29.2	?	nt	nt
CCN(c1ccccc1)S(=O)(=O)c1cc(C(=O)Nc2ccc(F)c(F)c2)ccc1F	?	14.1µM*	-90.9*	11.2µM*	?	?
CCc1ccccc1OCCSc1nnc(-c2cc(OC)c(OC)c(OC)c2)o1	-8.4%[46.1 µM]	14.4%[46.1 µM]	6.4	-18.4%	-7.2%	1.7%
NC(=O)CC(NC(=O)Cc1ccc(Br)cc1)c1ccc(NCc2ccc(F)c(F)c2)c([N+](=O)[O-])c1 (stereo unspecified)	nt	nt	?	-24.0%	17.8µM*	?
c1ccc(CC2CCN(c3nc4ccccc4n4nnnc34)CC2)cc1	16.3%	1.6%	-101.6*	0.0%	nt	-8.0%
CNc1ccc(/C=C2\C=Cc3ccccc32)cc1Br	nt	nt	nt	nt	?	-23.5%
COc1ccc(CCN2C(=O)CCC2(C)c2nnnn2-c2ccc3c(c2)OCCO3)cc1OC (stereo unspecified)	nt	nt	-83.1*	-11.8%	40.8%	0.5%
COc1ccccc1N1CCN(Cc2cc(=O)oc3cc(C)ccc23)CC1	nt	?	0.7	?	10.3%	-9.7%
Cc1ccc(S(=O)(=O)Nc2ccc(C(=O)Nc3ccncc3)cc2)cc1	?	-11.9%	28.2	15.0%	-24.9%	-9.5%
CCOC(=O)c1[nH]nc(-c2cc(CC)c(O)cc2O)c1-c1cscn1	?	?	-102.6*	8.91µM*	nt	nt
CC(=O)N1CCN(c2ccc(NC(=O)c3ccc4c(c3)OCCO4)cc2)CC1	20.2%	18.3%	-23.2	nt	i	-12.3%
CC(=O)C1=C(C)N(Cc2ccccc2)C(=O)N[C@H]1CCc1ccccc1	?	11.6µM*	-92.7*	?	-30.0%	-19.9%
Cc1ccc2oc(C(=O)Nc3ccc(S(=O)(=O)N4CCCCC4C)cc3)cc(=O)c2c1 (stereo unspecified)	14.1%[46.1 µM]	22.5%[46.1 µM]	-25.8	-0.8%	-4.8%	-9.6%
COc1ccc(CN(CCC(c2ccccc2)c2ccco2)C(=O)c2ccco2)cc1 (stereo unspecified)	10µM*	?	-2.3	-18.6%	i	-6.7%
O=C(Cn1ncc2c3ccccc3n(Cc3cccc(Cl)c3)c2c1=O)N1CCCCCC1	-21.4%[46.1 µM]	-12.0%[46.1 µM]	-10.2	-22.4%	-6.0%	-15.2%
CC(=O)Nc1ccc(-c2csc(Nc3cc(C)ccn3)n2)cc1	?	?	-61.5*	?	-28.1%	-15.0%
O=C(Nc1ccc(N2CCN(C(=O)c3ccc(Cl)cc3)CC2)cc1)c1ccc2c(c1)OCCO2	?	?	-92.0*	11.2µM*	?	?
CCOC(=O)CC1(C)Oc2cc(Cl)ccc2N1S(=O)(=O)c1ccc(C)cc1 (stereo unspecified)	nt	nt	-70.4*	-26.6%	?	-18.6%
COc1ccc(Cn2c(C(=O)O)c(CNCCc3ccccc3Cl)c3ccc(C)cc32)cc1	nt	-26.6%[46.1 µM]	-104.7*	-53.8%	?	?
O=C1COc2ccc(-c3csc(=Nc4ccc(OC(F)F)cc4)n3CC3CCCO3)cc2N1 (stereo unspecified)	-14.8%	?	-93.6*	22.4µM*	nt	nt
CC(C)(C)CC(C)(C)c1ccc(O)c(Cc2ccc(Cl)cc2Cl)c1	nt	nt	-85.9*	28.2µM*	?	?
